{"source": "PubChem BioAssay AID504373", "about": "(National Center for Advancing Translational Sciences (NCATS), 2011)", "note": "“And” between values parts separate entries of the source, which are not always exact repeats. Identical values can stand only once. Records with an inconclusive call do not appear. Some compounds were tested as several samples or in several runs, with calls that do not always agree. The source made the active and inactive calls.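 How the source made its calls: active means fewer circulating green fluorescent tagged thrombocytes in treated fish, with no visible harm to the embryos; inconclusive means compound visibly harmful to the embryos; inactive means no drop in circulating tagged thrombocytes.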"}
{"assay": "qHTS Assay for Compounds Blocking the Interaction Between CBF-beta and RUNX1 for the Treatment of Acute Myeloid Leukemia: Zebrafish assay for Hematopoiesis, SAR for Probe", "settings": "GFP-cd41 zebrafish embryos, microscopy, 5 days, at 10 uM, stronger effect = lower value", "description": "(§1) NIH Chemical Genomics Center [NCGC] NIH Molecular Libraries Probe Production centers Network [MLPCN] MLPCN Grant: X01MH083259-01 Assay Submitter (PI): Paul Liu NCGC Assay Overview: Core Binding Factor (CBF) abnormalities are associated with 20-25% of all acute myeloid leukemias (AML), of which 5-10% are further sub classified as acute myelomonocytic leukemia with eosinophilia, also known as M4Eo in the FAB classification scheme. This subtype of leukemia is usually associated with chromosome 16 inversion (p13:q22). Chromosome 16 inversion results in formation of the fusion oncogene CBFB-MYH11, which encodes the fusion protein CBF-beta-SMMHC. […] It has been hypothesized that the interference of CBF-beta and RUNX1 binding could have therapeutic implications for patients with CBF mediated leukemias. We developed a CBF-beta and RUNX1 binding assay in AlphaScreenTM format and optimized it for high throughput screening to search for inhibitors. The goal of this project is to screen MLPCN's compound collection (MLSMR) for identifying the inhibitors of the interaction between CBF-beta and RUNX1 proteins as research probes. If these probes work well in the animal models, the ultimate goal of this project is to development a new drug treatment for this disease. […] These fish contain a genomic modulation where GFP has been fused to cd41, a marker for thrombocytes, and thus circulating thrombocytes can be easily imaged in anesthetized fish.\n(§2) Assay protocol: GFP-cd41 zebrafish were kindly provided by the Liu lab. Zebrafish embryos were incubated with compound (<0.1% DMSO final) at 48 hours post fertilization, for 5 days. Embryos were manually scored under a microscope with GFP illumination for circulating GFP-tagged thrombocytes. Keywords: MLSMR, MLPCN, NIH Roadmap, qHTS, NCGC, Core binding factor, CBF, CBF-beta, Acute myeloid leukemia", "units": {"fish with circulating GFP thrombocytes": "%"}}
{"smiles": "CN(C)CC(=O)Nc1ccc(Cl)cc1C(=O)c1ccc[nH]1", "fish with circulating GFP thrombocytes": 70}
{"smiles": "NCCCC(=O)Nc1ccc(Cl)cc1C(=O)c1ccc[nH]1", "fish with circulating GFP thrombocytes": 93.3}
{"assay": "qHTS Assay for Compounds Blocking the Interaction Between CBF-beta and RUNX1 for the Treatment of Acute Myeloid Leukemia: Zebrafish assay for Hematopoiesis, SAR for Probe", "settings": "GFP-cd41 zebrafish embryos, microscopy, 5 days, at 25 µM, stronger effect = lower value", "description": "as §1, §2"}
{"smiles": "Nc1ccc(Cl)cc1C(=O)c1ccc[nH]1", "fish with circulating GFP thrombocytes": "83.3% (active)"}
{"smiles": "NCC(=O)Nc1ccc(Cl)cc1C(=O)c1ccc[nH]1", "fish with circulating GFP thrombocytes": "100% (inactive)"}
{"smiles": "CC(C)(N)C(=O)Nc1ccc(Cl)cc1C(=O)c1ccc[nH]1", "fish with circulating GFP thrombocytes": "100% (inactive)"}
{"smiles": "CNCC(=O)Nc1ccc(Cl)cc1C(=O)c1ccc[nH]1", "fish with circulating GFP thrombocytes": "100% (inactive)"}
{"smiles": "CNCc1nc(-c2ccc[nH]2)c2cc(Cl)ccc2n1", "fish with circulating GFP thrombocytes": "100% (inactive)"}
{"smiles": "N[C@H](Cc1ccccc1)C(=O)Nc1ccc(Cl)cc1C(=O)c1ccc[nH]1", "fish with circulating GFP thrombocytes": "100% (inactive)"}
{"smiles": "N[C@@H](CC(=O)O)C(=O)Nc1ccc(Cl)cc1C(=O)c1ccc[nH]1", "fish with circulating GFP thrombocytes": "100% (inactive)"}
{"smiles": "N[C@H](C(=O)Nc1ccc(Cl)cc1C(=O)c1ccc[nH]1)c1ccccc1", "fish with circulating GFP thrombocytes": "100% (inactive)"}
{"smiles": "C[C@@H](N)C(=O)Nc1ccc(Cl)cc1C(=O)c1ccc[nH]1", "fish with circulating GFP thrombocytes": "100% (inactive)"}
{"smiles": "CC(=O)Nc1ccc(Cl)cc1C(=O)c1ccc[nH]1", "fish with circulating GFP thrombocytes": "70.8% (active) and 100% (inactive)"}
{"smiles": "C[C@H](N)C(=O)Nc1ccc(Cl)cc1C(=O)c1ccc[nH]1", "fish with circulating GFP thrombocytes": "100% (inactive)"}
{"smiles": "CN(C)CC(=O)Nc1ccc(Cl)cc1C(=O)c1ccc[nH]1", "fish with circulating GFP thrombocytes": "59.4% (active)"}
{"smiles": "NC(N)=NCCC[C@H](N)C(=O)Nc1ccc(Cl)cc1C(=O)c1ccc[nH]1", "fish with circulating GFP thrombocytes": "100% (inactive)"}
{"smiles": "NC(=O)C[C@H](N)C(=O)Nc1ccc(Cl)cc1C(=O)c1ccc[nH]1", "fish with circulating GFP thrombocytes": "100% (inactive)"}
{"smiles": "NCCC(=O)Nc1ccc(Cl)cc1C(=O)c1ccc[nH]1", "fish with circulating GFP thrombocytes": "100% (inactive)"}
{"smiles": "CCC(=O)Nc1ccc(Cl)cc1C(=O)c1ccc[nH]1", "fish with circulating GFP thrombocytes": "100% (inactive)"}
{"smiles": "CC(C)[C@H](N)C(=O)Nc1ccc(Cl)cc1C(=O)c1ccc[nH]1", "fish with circulating GFP thrombocytes": "100% (inactive)"}
{"smiles": "NCCCC[C@H](N)C(=O)Nc1ccc(Cl)cc1C(=O)c1ccc[nH]1", "fish with circulating GFP thrombocytes": "100% (inactive)"}
{"smiles": "N[C@@H](CCC(=O)O)C(=O)Nc1ccc(Cl)cc1C(=O)c1ccc[nH]1", "fish with circulating GFP thrombocytes": "100% (inactive)"}
{"smiles": "O=C(c1ccc[nH]1)c1cc(Cl)ccc1NC(=O)[C@@H]1CCCN1", "fish with circulating GFP thrombocytes": "100% (inactive)"}
{"smiles": "N[C@@H](Cc1ccccc1)C(=O)Nc1ccc(Cl)cc1C(=O)c1ccc[nH]1", "fish with circulating GFP thrombocytes": "100% (inactive)"}
{"smiles": "NCCCC(=O)Nc1ccc(Cl)cc1C(=O)c1ccc[nH]1", "fish with circulating GFP thrombocytes": "100% (inactive)"}
{"assay": "qHTS Assay for Compounds Blocking the Interaction Between CBF-beta and RUNX1 for the Treatment of Acute Myeloid Leukemia: Zebrafish assay for Hematopoiesis, SAR for Probe", "settings": "GFP-cd41 zebrafish embryos, microscopy, 5 days, at 50 uM, stronger effect = lower value", "description": "as §1, §2", "units": {"fish with circulating GFP thrombocytes": "%"}}
{"smiles": "Nc1ccc(Cl)cc1C(=O)c1ccc[nH]1", "fish with circulating GFP thrombocytes": 70.8}
{"smiles": "CC(=O)Nc1ccc(Cl)cc1C(=O)c1ccc[nH]1", "fish with circulating GFP thrombocytes": 66.7}
